# Measured values: PubChem BioAssay AID2599 (Sanford-Burnham Center for Chemical Genomics, 2010)
# In all, about 330,000 compounds went through this assay and about 5,800 (1.8%) were called active. What follows is part of a selection rich in actives, with near analogues and random picks from the rest. A number with no mark means an inactive call.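 Rule for the calls: active = inhibition above about 50% at the single tested dose (limit read from the data); inactive = the rest.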
# Molecular target: Sentrin-specific protease 6 (Homo sapiens) (UniProt Q9GZR1)
# Experiment: SENP6 protease inhibitors, primary screen, biochemical, luminescence, uHTS (AID 2599);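 note: plate controls were DMSO wells with enzyme for no effect and DMSO wells lacking enzyme for full effect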
# Conditions: Recombinant SENP6 catalytic domain, aminoluciferin luminescence; at 10 µM; hits give high values
# Sentrin-specific protease 6 (Homo sapiens), sequence (Q9GZR1 628-1112 limits assumed): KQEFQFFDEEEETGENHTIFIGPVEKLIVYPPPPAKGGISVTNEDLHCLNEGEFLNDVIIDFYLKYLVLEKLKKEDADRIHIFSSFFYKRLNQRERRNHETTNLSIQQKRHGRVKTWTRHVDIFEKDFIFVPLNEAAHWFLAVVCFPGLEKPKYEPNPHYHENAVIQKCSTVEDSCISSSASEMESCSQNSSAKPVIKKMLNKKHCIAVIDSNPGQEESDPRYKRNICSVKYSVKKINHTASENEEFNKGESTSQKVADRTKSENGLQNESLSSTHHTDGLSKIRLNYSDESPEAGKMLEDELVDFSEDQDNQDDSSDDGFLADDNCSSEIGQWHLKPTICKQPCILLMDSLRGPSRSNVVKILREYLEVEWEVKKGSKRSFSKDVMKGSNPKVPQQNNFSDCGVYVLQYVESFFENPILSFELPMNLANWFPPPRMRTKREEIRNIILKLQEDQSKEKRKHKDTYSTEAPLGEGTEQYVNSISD
row,SMILES,inhibition
1,CNC(=S)N1N=C(c2ccccc2)CC1c1ccc(Br)cc1 (configuration not stated),-4.9%
2,CCOC(=O)N1CCC(NC(=O)c2cnn3ccccc23)CC1,3.17%
3,O=C(C1=C[C@H](c2coc3ccccc3c2=O)C[C@H](OCc2ccc(CO)cc2)O1)N1CCN(Cc2ccccc2)CC1,-13.7%
4,O=C(NCCS(=O)(=O)N1CCN(c2ccccc2)CC1)c1ccco1,6.25%
5,COc1ccc(OC)c2sc(NC(=O)C3COc4ccccc4O3)nc12 (configuration not stated),-3.77%
6,COc1ccccc1CCC(=O)OCC(=O)N1CCN(S(=O)(=O)c2ccc(C)cc2C)CC1,-9.38%
7,C=CCn1c(-c2ccc(Cl)cc2)ccc(C#N)c1=O,4.58%
8,Cc1cccc(NS(=O)(=O)c2cccc(C(=O)NNC(=O)c3ccccc3O)c2)c1,64.3% (active)
9,CC(=O)N(c1ccc2oc(=O)sc2c1)S(=O)(=O)c1ccc(C)cc1,15.9%
10,O=C(CN1CCCCC1)Nc1ccccc1C(=O)NC1CC1,-13.9%
11,CCCc1cc(C(=O)Nc2ccc(C(=O)OC)cc2)cs1,-4.63%
12,CCOCCN(C=O)c1cccc(OC)c1,-10.1%
13,COc1ccc(/C=N/n2c(C)cc(C)cc2=O)cc1,-12.1%
14,CCc1ccc(Oc2coc3cc(O)ccc3c2=O)cc1,14%
15,Cc1cccc(OCC(=O)Nc2ccccc2F)c1,56.4% (active)
16,Cc1ccc(O)c(CNc2nc3ccccc3[nH]2)c1,-16.5%

row,SMILES,inhibition
1,COc1ccc(C(=O)COC(=O)c2ccc([N+](=O)[O-])s2)cc1OC,38.4%
2,O=C(CCc1n[nH]c(=O)[nH]c1=O)N/N=C/c1ccc(Br)o1,-16.6%
3,Cc1cccc(C(=O)OCC(=O)NCC(C)C)c1O,9.44%
4,O=C(ON=C1CCN(S(=O)(=O)c2ccccc2)CC1)c1ccc(Cl)cc1,55.9% (active)
5,O=C(NCc1ccccc1CN1CCCC1)c1cccc(S(=O)(=O)Nc2ccc(F)cc2)c1,18.3%
6,COc1ccc(C(CNC(=O)c2cc3c(s2)CCCC3)N2CCOCC2)cc1 (configuration not stated),3.85%
7,Cc1ccc(C(=O)O/N=C(\N)c2ccccn2)cc1Cl,94.1% (active)
8,O=C1NNC(c2ccccc2)=N/C1=C\c1ccc(Cl)cc1,29.3%
9,Cc1cccc(NC(=O)c2ccc3ccccc3n2)n1,77.2% (active)
10,O=C(O)/C=C/c1ccc(S(=O)(=O)N2CCCCCC2)cc1,16.2%
11,CCS(=O)(=O)c1ccc(C(=O)NC)c(Cl)c1Cl,5.83%
12,CN(C(=O)c1ccccc1)c1nccnc1C#N,11.5%
13,COc1ccc(-c2n[nH]c3c2CN(C(=O)c2ccc(F)cc2)CC3)cc1,-10.3%
14,FC(F)(F)c1ccnc(Oc2ccc(C3=NCCS3)cc2)c1,74.8% (active)
15,CC(NC(=O)COC(=O)c1ccc2ccccc2n1)c1ccccc1 (configuration not stated),-2.28%
16,O=[N+]([O-])c1ccc2c(c1)Nc1nc3ccccc3nc1N2,-19%
